Source: PubChem
Keap1 Nrf2 FP: inhibitors of human Keap1-Nrf2 protein-protein interaction. Q14145. Keap1 Kelch-Nrf2 peptide fluorescence polarization, 1536-well. inhibition, % at 9.4 µM. actives 0.15% (n = 340,000). AID 504523; in the data active = inhibition above about 12%;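 also: human Keap1 Kelch domain with fluorescein labeled Nrf2 9mer peptide probe; 0% = neutral control wells and 100% = peptide positive control; higher means more block of Keap1 binding to Nrf2 peptide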
C-LANA FP: KSHV C-LANA DNA binding inhibition; inhibition, % at 9 µM; AID 504423; actives 0.078% (n = 340,000); MBP-C-LANA/FAM-LBS DNA binding, fluorescence polarization;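 active = highest replicate inhibition at or above 60% at 9 µM, even if other replicates fall short; inactive = all replicates below 60% inhibition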;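 also: 0% = neutral control wells and 100% = 4 µM acridine orange control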
cardiac RTF act: cardiac RTF calcium sensitization | P19429+P45379 | IANBD-labeled TnC RTF fluorescence at EC20 calcium; 0% EC20 calcium, 100% full calcium | activation, % at 7.2 µM | actives 0.24% (n = 340,000) | AID 493008;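 active = activation above the mean over all tested compounds plus 3 SD, cut at about 30% in these data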;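 also: rise in fluorescence read as greater calcium sensitivity of cardiac thin filaments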
eLon inh: inhibitors of E. coli Lon protease; P0A9M0; purified E. coli Lon protease, fluorescence polarization; inhibition, % at 7.94 µM; actives 0.42% (n = 360,000); AID 602123; in the data active = inhibition above about 13%, passing the limit was not always enough;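 also: 0% = enzyme with probe and DMSO and 100% = no enzyme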
Target sequence (P0A9M0 whole entry, looked up): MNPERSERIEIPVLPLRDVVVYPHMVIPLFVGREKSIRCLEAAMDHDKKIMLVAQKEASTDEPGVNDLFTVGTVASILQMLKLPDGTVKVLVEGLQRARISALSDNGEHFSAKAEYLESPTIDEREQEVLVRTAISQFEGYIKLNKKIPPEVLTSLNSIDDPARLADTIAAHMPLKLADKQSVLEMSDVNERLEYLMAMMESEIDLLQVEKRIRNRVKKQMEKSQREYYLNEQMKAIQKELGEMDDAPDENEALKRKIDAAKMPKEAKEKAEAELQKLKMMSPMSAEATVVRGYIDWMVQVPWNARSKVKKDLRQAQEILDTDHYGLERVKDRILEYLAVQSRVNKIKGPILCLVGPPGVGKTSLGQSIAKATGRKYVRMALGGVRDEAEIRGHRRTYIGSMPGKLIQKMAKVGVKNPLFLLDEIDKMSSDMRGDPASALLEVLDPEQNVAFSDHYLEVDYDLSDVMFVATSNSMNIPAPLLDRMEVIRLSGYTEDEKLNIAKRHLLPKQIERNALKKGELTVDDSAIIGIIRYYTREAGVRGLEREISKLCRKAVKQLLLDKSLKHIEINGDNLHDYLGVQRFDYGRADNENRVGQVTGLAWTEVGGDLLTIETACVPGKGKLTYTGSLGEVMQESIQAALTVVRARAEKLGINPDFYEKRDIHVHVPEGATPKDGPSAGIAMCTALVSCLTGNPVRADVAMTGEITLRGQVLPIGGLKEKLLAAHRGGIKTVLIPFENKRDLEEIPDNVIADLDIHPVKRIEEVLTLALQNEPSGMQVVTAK
Cardiac RTF inh: cardiac RTF calcium desensitization; actives 0.12% (n = 340,000); IANBD-labeled cardiac RTF, Ca2+ fluorescence; inhibition, % at 7.15 µM; P19429+P45379;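 active = inhibition above the mean inhibition of all tested compounds plus 3 SD, cut at about 17% in these data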;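 also: assay run at fixed EC70 calcium of 1.6 mM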
* hit, by the source's call. This is a sample that favours compounds with a hit; in the whole collection about 0.74% have one here.

What do the screens show for `CC1(C(=O)NCc2cccc(Cl)c2)Cc2c(-c3cccc(C(N)=O)c3)ccnc2O1` (configuration not stated)?
eLon inh: 0

What do the screens show for `CC1=Nc2ccccc2/C1=C\c1nc(-c2ccc(C(F)(F)F)cc2)oc1O`?
Keap1 Nrf2 FP: 0; C-LANA FP: 4; cardiac RTF act: 156*; eLon inh: -152; Cardiac RTF inh: -45

Results for CC(=O)c1ccccc1OCC(=O)Nc1cccc(S(=O)(=O)N2CCCC2)c1 ?
Keap1 Nrf2 FP: 3; C-LANA FP: 1; cardiac RTF act: 0; eLon inh: 0; Cardiac RTF inh: 2

What do the screens show for `CCN(c1ccc(N=Cc2c(O)n(Cc3ccc(OC)cc3)c(=O)c3ccccc23)cc1)C(C)C`?
Keap1 Nrf2 FP: -4; C-LANA FP: 7; cardiac RTF act: 418*; eLon inh: -29; Cardiac RTF inh: -28

How did CC(C)c1cccc(-c2csc(C(C)(O)c3ccncc3)n2)c1 (configuration not stated) do in these assays?
eLon inh: 13

What do the screens show for `CCOc1ccc(NC(=O)/C(C#N)=C\c2ccc(N3CCCC3)c(C)c2)cc1`?
Keap1 Nrf2 FP: -4; C-LANA FP: 2; cardiac RTF act: 72*; eLon inh: -136; Cardiac RTF inh: -52

Results for N=C1/C(=C\c2coc3ccc(O)cc3c2=O)C(=O)N=C2SC=CN12 ?
Keap1 Nrf2 FP: -8; C-LANA FP: 27; cardiac RTF act: 152*; eLon inh: -233; Cardiac RTF inh: -218

What do the screens show for `Cc1nn(-c2ccccc2)c(N2CCCC2)c1/C=C1\N=C(c2ccc(OC(C)C)cc2)OC1=O`?
Keap1 Nrf2 FP: 0; C-LANA FP: 3; cardiac RTF act: 64*; eLon inh: -10; Cardiac RTF inh: -61

Results for CCC(=O)NCCn1ccc2ccccc21 ?
Keap1 Nrf2 FP: 0; C-LANA FP: 1; cardiac RTF act: -1; eLon inh: -5; Cardiac RTF inh: -5

How did COc1ccc2c(CC(=O)Nc3ncc(C)s3)coc2c1 do in these assays?
Keap1 Nrf2 FP: 1; C-LANA FP: 78*; cardiac RTF act: -8; eLon inh: -1; Cardiac RTF inh: -3

What do the screens show for `CN(Cc1cnc2nc(N)nc(N)c2n1)c1ccc(C(=O)NC(CCC(=O)O)C(=O)O)c2ccccc12` (configuration not stated)?
Keap1 Nrf2 FP: -4; C-LANA FP: 2; cardiac RTF act: 0; eLon inh: 1; Cardiac RTF inh: -5

How did CCCNC(=O)C1(C)CCCN(Cc2ccc(-c3ccccn3)cc2)C1 (configuration not stated) do in these assays?
eLon inh: 0

How did CCN1/C(=C\C=C(C(C)=O)C(C)=O)Sc2ccccc21 do in these assays?
Keap1 Nrf2 FP: -110; C-LANA FP: -20; cardiac RTF act: 78*; eLon inh: -463; Cardiac RTF inh: -94

Results for CC1(C(=O)Nc2ccccc2)CCN1C(=O)CCc1ccc(Cl)cc1Cl (configuration not stated) ?
eLon inh: -11

What do the screens show for `O=C1CC(=O)N(Cc2ccco2)C(=O)N1`?
Keap1 Nrf2 FP: -18; C-LANA FP: 94*; cardiac RTF act: -10; eLon inh: -174; Cardiac RTF inh: 5

What do the screens show for `Cc1c(C(=O)NCc2cccc(C(F)(F)F)c2)sc(=O)n1Cc1ccccc1F`?
eLon inh: 2

How did CCOc1ccc(C(=O)N/N=C/c2ccc(-c3ccc(S(=O)(=O)Nc4ncccn4)cc3)o2)cc1 do in these assays?
Keap1 Nrf2 FP: 6; C-LANA FP: 1; cardiac RTF act: 0; eLon inh: 12; Cardiac RTF inh: 0

Results for CCOc1ccc(Nc2ccc(N)c(S(=O)(=O)O)c2)cc1 ?
Keap1 Nrf2 FP: 7; C-LANA FP: 88*; cardiac RTF act: -3; eLon inh: 1; Cardiac RTF inh: -2

What do the screens show for `N#C/C(=C\c1ccc(N2CCOCC2)o1)C(=O)NCCc1ccccc1`?
Keap1 Nrf2 FP: -86; C-LANA FP: -27; cardiac RTF act: 64*; eLon inh: inactive; Cardiac RTF inh: -88

What do the screens show for `C=CCn1c(=O)/c(=C/c2ccc(Cl)cc2)s/c1=C(\C#N)c1nnc2n1CCCCC2`?
Keap1 Nrf2 FP: -2; C-LANA FP: -1; cardiac RTF act: -3; eLon inh: -5; Cardiac RTF inh: -6
